# In PubChem BioAssay AID720519 (National Center for Advancing Translational Sciences (NCATS), 2013):
# Results filed as inconclusive are left out. Where a call stands in place of a potency, no number is given. The source made the active and inactive calls. Calls come from the whole dose curve; as a rule, active = well fitted activation curve with a large enough effect; inconclusive = small, poorly fitted or top-dose-only effect; inactive = flat fitted curve, though single readings scatter.
# Experiment: qHTS for Inhibitors of Cell Surface uPA Generation: Confirmatory Assay for Cherry-picked Compounds
# Settings: cell surface uPA activity generation, qHTS confirmation; series mostly up to 115 µM
# Method in brief: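 RAW 264.7 cells at 4000/well, incubated overnight, then treated with compounds. After 24 h at 37 C, viability was read by ATPlite luminescence. An increase in signal indicates blocked uPA-dependent LF entry.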
# Potency is the fitted concentration of half-maximal effect.
row,Compound,Potency
1,C[C@]12CCC(O)CC1CCC1C2CC[C@]2(C)C(c3cc(C(F)(F)F)n[nH]3)CCC12 (some centres undefined),inactive
2,CC1=CC(C)(C)N2C(=O)C3(NCCc4c3[nH]c3ccccc43)c3cc(C)cc1c32 (centres undefined),2330 nM (active)
3,CCN(C(=O)CSc1ncnc2sccc12)c1c(N)n(Cc2ccccc2)c(=O)[nH]c1=O,inactive
4,Nc1ccc(S(=O)(=O)c2ccccc2)nc1,inactive
5,COCc1cc(C)nc2sc(C(=O)Nc3nccs3)c(N)c12,inactive
6,Cc1cc(C)nc(NC(=O)CSc2nccc(C)n2)n1,inactive
7,CC1CS(=O)(=O)CCN1N=Cc1ccc([N+](=O)[O-])o1 (centres undefined),inactive
8,Cc1ccc(NC(=O)CCCn2c(=S)[nH]c3ccsc3c2=O)cc1C,inactive
9,CC(=O)Nc1ccc(OS(=O)(=O)c2c(C)cc(C)cc2C)cc1,inactive
10,CCOc1ccc(NS(=O)(=O)c2coc(C(N)=O)c2)cc1,inactive
11,CCOc1ccc(C(=O)NCCO)cc1,inactive
12,CCSC1=NCCN1S(=O)(=O)c1ccc(Cl)cc1,inactive
13,COc1ccc(C(=O)N[C@H](C(=O)NCc2cccs2)C(C)C)cc1,inactive
14,CCOc1cc(S(=O)(=O)NC2CC(C)(C)NC(C)(C)C2)ccc1Cl,inactive
15,CC(=O)c1c(C)n(-c2ccccc2Br)c2ccc(O)cc12,inactive
16,COc1cccc(NC(=O)CSc2nc3ncc(Br)cc3[nH]2)c1,inactive
17,CC(C(=O)Nc1nccs1)c1ccc([N+](=O)[O-])cc1 (centres undefined),inactive
18,CC(C)C(NC(=O)Cc1ccccc1)C(=O)N1CCN(c2cccc(Cl)c2)CC1 (centres undefined),inactive
19,Cc1cc(NC(=O)COc2cccc([N+](=O)[O-])c2)no1,inactive
